Reference: PubChem BioAssay (Tox21)
Values joined by “and” are separate entries in the source; they are usually repeats but may differ in a detail not shown here. Equal values may be shown once. Inconclusive results are not listed. Some compounds were tested as several samples or in several runs, with calls that do not always agree. Active and inactive are the calls of the source. Calls come from the whole dose curve; as a rule, active = well fitted curve in the direction sought with a large enough effect in the repeat runs; inconclusive = weak or mixed curves; inactive = no such curve, though single readings can be large; an effect the other way counts as inactive or inconclusive.

Molecular target: Nuclear receptor subfamily 1 group I member 2 (Homo sapiens) (UniProt O75469)
Test: Human pregnane X receptor (PXR) activation by small molecules, qHTS assay (AID 1346985); note: nearly all actives have a fitted effect of over 40% in size
Conditions: DPX-2 HepG2 CYP3A4-luciferase, 24 h; series mostly up to 38.3 µM; activation: at the top concentration
In short: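 DPX-2 cells (HepG2 co-transfected with a PXR response element and a CYP3A4-promoter luciferase construct) were seeded at 2,000 per well, rested 5 hr at 37C, then exposed to DMSO-dissolved compounds for 24 hr. Activation was read as luciferase luminescence.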
% is set by controls: 0 for no effect and ±100 for the full control effect; potency is the fitted concentration of half-maximal effect.

Row | SMILES | activation | Potency
1 | CC(=O)OCC(=O)[C@@]12N=C(C)O[C@@H]1C[C@H]1[C@@H]3CCC4=CC(=O)C=C[C@]4(C)[C@H]3[C@@H](O)C[C@@]12C | 16.1% (inactive) | –
2 | CC1=CCC2CC1C2(C)C (stereo unspecified) | -4.74% (inactive) | –
3 | C=CCNC(N)=S | 2.68% (inactive) | –
4 | O=c1[nH]c(=O)n([C@H]2CCCO2)cc1F | 5.04% (inactive) | –
5 | CC(c1cc2ccccc2s1)N(O)C(N)=O (stereo unspecified) | 21.2% (inactive) | –
6 | O=c1[nH]c(=O)n([C@H]2C[C@H](O)[C@@H](CO)O2)cc1Br | 15.8% (inactive) | –
7 | CC(=O)Nc1cccc(O)c1 | -3.99% (inactive) | –
8 | C#C[C@]1(O)CC[C@H]2[C@@H]3CCC4=CC(=O)CC[C@@H]4[C@H]3CC[C@@]21C | 14.5% (inactive) | –
9 | C#CCN(C)Cc1ccccc1 | -2.55% [at 17.1 µM] (inactive) | –
10 | CCN(CC)CCCC(C)Nc1ccnc2cc(Cl)ccc12 (stereo unspecified) | 8.9% (inactive) | –
11 | CCCCC(CC)COC(=O)C(C#N)=C(c1ccccc1)c1ccccc1 (stereo unspecified) | – | 10 µM (active)
12 | CC(=O)Nc1ccccc1 | -5.53% (inactive) | –
13 | O=C(O)[C@H](O)[C@@H](O)[C@H](O)[C@H](O)CO | – | inactive
14 | O=C(O)c1cc(O)c(O)c(O)c1 | 5.77% (inactive) | –
15 | CCCCCC(N)=O | 2.55% (inactive) | –
16 | OC[C@H]1O[C@@](CO)(O[C@H]2O[C@H](CO)[C@@H](O)[C@H](O)[C@H]2O)[C@@H](O)[C@@H]1O | 2.81% (inactive) | –
17 | OCCOCCOCCO | 1.98% (inactive) | –

Molecular target: Cytochrome P450 2D6 (Homo sapiens) (UniProt P10635)
Test: Cytochrome P450 Family 2 Subfamily D Member 6 (CYP2D6) small molecule antagonists: luciferase reporter qHTS assay (AID 1671196); note: nearly all actives have a fitted effect of over 50% in size
Conditions: P450-Glo CYP2D6 enzyme assay, luciferin luminescence, 1 h; series mostly up to 115 µM; activity change, negative = inhibition: at the top concentration
In short: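 Luminescence (RLU), read 20 min after detection reagent, indicated CYP2D6 conversion of proluciferin to luciferin during a 1 h NADPH-dependent reaction at room temperature.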

Cytochrome P450 2D6 (Homo sapiens), sequence (P10635 whole entry, looked up): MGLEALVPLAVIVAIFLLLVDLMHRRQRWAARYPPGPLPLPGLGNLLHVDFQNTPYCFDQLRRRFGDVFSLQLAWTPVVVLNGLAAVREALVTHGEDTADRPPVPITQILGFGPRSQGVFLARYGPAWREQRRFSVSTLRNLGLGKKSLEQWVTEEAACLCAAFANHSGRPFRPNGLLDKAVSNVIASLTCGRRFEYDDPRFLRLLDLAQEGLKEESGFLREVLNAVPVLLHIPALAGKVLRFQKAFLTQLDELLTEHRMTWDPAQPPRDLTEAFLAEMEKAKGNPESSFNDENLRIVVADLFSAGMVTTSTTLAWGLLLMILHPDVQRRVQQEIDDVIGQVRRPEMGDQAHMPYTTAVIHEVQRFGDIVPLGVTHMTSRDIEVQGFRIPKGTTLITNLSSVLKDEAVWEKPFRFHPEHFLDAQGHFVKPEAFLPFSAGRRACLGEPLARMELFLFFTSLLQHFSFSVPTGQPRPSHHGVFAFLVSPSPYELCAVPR

Row | SMILES | Potency | activity change, negative = inhibition
18 | CC[C@H](C)C(=O)O[C@H]1C[C@@H](C)C=C2C=C[C@H](C)[C@H](CC[C@@H]3C[C@@H](O)CC(=O)O3)[C@H]21 | 36.1 µM (active) and inactive | –
19 | C=CCOC(=O)c1ccccc1C(=O)OCC=C | – | -25.5% (inactive)
20 | O=S(=O)(O)c1ccc2ccccc2c1 | – | -10.2% (inactive)
21 | CC(=O)OCC(=O)[C@@]12N=C(C)O[C@@H]1C[C@H]1[C@@H]3CCC4=CC(=O)C=C[C@]4(C)[C@H]3[C@@H](O)C[C@@]12C | – | -8.8% [at 53 µM] (inactive)
22 | CC1=CCC2CC1C2(C)C (stereo unspecified) | inactive and 7.1 µM (active) | –
23 | C=CCNC(N)=S | 61.9 µM (active) and inactive | –
24 | C=C(C)C(=O)Nc1ccc(Cl)c(Cl)c1 | – | -19.3% (inactive)
25 | C=C(C)C(=O)O[C@H]1C[C@@H]2CC[C@@]1(C)C2(C)C | – | -8.81% (inactive)
26 | O=c1[nH]c(=O)n([C@H]2CCCO2)cc1F | inactive | –
27 | Fc1ccc(Br)cc1 | inactive | –
28 | CC(c1cc2ccccc2s1)N(O)C(N)=O (stereo unspecified) | – | -10.3% [at 53 µM] (inactive)
29 | O=c1[nH]c(=O)n([C@H]2C[C@H](O)[C@@H](CO)O2)cc1Br | inactive | –
30 | CC(=O)Nc1cccc(O)c1 | inactive | –
31 | CC(C)(C)[C@@H](O)[C@@H](Cc1ccc(Cl)cc1)n1cncn1 | 71 µM (active) | –
32 | C/C=C1/CC2C=CC1C2 (stereo unspecified) | inactive | –
33 | C#C[C@]1(O)CC[C@H]2[C@@H]3CCC4=CC(=O)CC[C@@H]4[C@H]3CC[C@@]21C | – | -11.5% [at 53 µM] (inactive)
34 | CCCCCCCCCCCCOCCO | inactive | –

Row | SMILES | Potency | activity change, negative = inhibition
35 | CCCCCOC(C)=O | – | -0.704% (inactive)
36 | O=C(CC(C(=O)OC1CCCCC1)S(=O)(=O)O)OC1CCCCC1 (stereo unspecified) | inactive | –
37 | CCCCC(CC)COC(=O)C(C#N)=C(c1ccccc1)c1ccccc1 (stereo unspecified) | 5.03 µM (active) and 5.49 µM (active) | –
38 | CC(=O)c1ccccc1 | inactive | –
39 | O=C(OCCOCCOC(=O)c1ccccc1)c1ccccc1 | inactive | –
40 | CC(=O)Nc1ccccc1 | inactive | –
41 | O=c1[nH]nnc2ccccc12 | inactive | –
42 | O=C(O)[C@H](O)[C@@H](O)[C@H](O)[C@H](O)CO | inactive | –
43 | CCCCCCOCCO | – | 3.39% (inactive)
44 | O=C(O)c1cc(O)c(O)c(O)c1 | inactive | –
45 | CSCCC=O | – | -9.19% (inactive)
46 | CCCCCC(N)=O | inactive | –
47 | OC[C@H]1O[C@@](CO)(O[C@H]2O[C@H](CO)[C@@H](O)[C@H](O)[C@H]2O)[C@@H](O)[C@@H]1O | inactive | –
48 | OCCOCCOCCO | inactive | –
49 | CCCCC(CC)COC(=O)CS (stereo unspecified) | 28.6 µM (active) | –
50 | CCCCCCCCCCCCc1ccccc1 | inactive | –
51 | O=C(O)c1ccc2c(c1)C(=O)OC2=O | – | -20.1% (inactive)
